Most compounds without a hit are left out; they make up all but 11% or so of the library.
ALDH1A1 block – qHTS Assay for Inhibitors of Aldehyde Dehydrogenase 1 (ALDH1A1) | Potency, µM (series often up to 75.3 µM), actives largely listed as inhibitors | 220,000 tested, 7.3% active | Purified ALDH1A1, NADH fluorescence, propionaldehyde substrate
HPGD inh – qHTS Assay for Inhibitors of HPGD (15-Hydroxyprostaglandin Dehydrogenase); purified HPGD, NADH fluorescence kinetic, PGE2 substrate; 150,000 tested, 4.3% active; 15-hydroxyprostaglandin dehydrogenase [NAD(+)] (Homo sapiens), P15428; Potency, µM, actives largely listed as inhibitors
Target sequence (P15428 whole entry, looked up): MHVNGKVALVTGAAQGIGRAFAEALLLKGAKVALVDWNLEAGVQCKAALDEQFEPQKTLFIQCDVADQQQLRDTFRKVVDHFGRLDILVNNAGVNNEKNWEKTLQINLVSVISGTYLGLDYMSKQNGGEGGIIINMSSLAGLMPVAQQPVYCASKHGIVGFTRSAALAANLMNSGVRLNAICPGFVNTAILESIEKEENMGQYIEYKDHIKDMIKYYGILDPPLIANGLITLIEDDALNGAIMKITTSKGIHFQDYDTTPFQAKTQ
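NADH formation kinetics: reaction with 30 uM PGE2 and 1 mM NAD+ (final), 20 nM enzyme, Tris-HCl pH 8 with Tween 20, after 15 min compound preincubation at room temperature. Fluorescence change, last versus first of five reads.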
PNC assembly inh – High Content Assay for Compounds that inhibit the Assembly of the Perinucleolar Compartment. PC3M PTB-GFP, PNC prevalence imaging, 16 h; active compounds read low. activity change (PNC), negative = inhibition, % at 10 µM. 140,000 tested, 3.1% active. AID 2417, 2010;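 active = readout at or below -70, meaning at least 70% loss of cells showing the perinucleolar compartment, a nuclear body marking cancer cells; inconclusive = readout between -30 and a set limit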
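PC3M cells stably expressing PTB-GFP, 750–1000 cells/well, treated 16 h at 37 °C with compound (23 nl of library stock), in duplicate. After paraformaldehyde fixation and Hoechst stain, imaged at 20x; PNC prevalence scored by image analysis.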
Hits are given with their value; n = inactive; u = inconclusive; x = no result given; ! = a repeat was not active; [ ] = dose if it differs, or a comment. Unless noted, calls follow the shape of the dose curve; as a rule, active = well fitted inhibition curve with a large enough effect (not every such curve was filed as active); inconclusive = small, poorly fitted or top-dose-only effect, or another doubt; inactive = no such curve, though single readings can be large or run the other way.

SMILES	ALDH1A1 block	HPGD inh	PNC assembly inh
COc1ccc(Nc2nnc(-c3ccc(C)cc3)c3ccccc23)cc1C(=O)N1CCCCC1	u	u	n
CCOC(=O)N1CCN(C(=O)c2ccc(N3C(=O)CCC3=O)cc2)CC1	n	n	-89
COc1ccccc1C1/C(=C(\O)c2ccc3c(c2)OCCO3)C(=O)C(=O)N1CCCN(C)C (stereo unspecified)	n	n	n
CCn1c(SCC(=O)N=Nc2c(O)[nH]c3ccccc23)nc2ccccc21	6.31µM	n	n
O=C(CC1c2ccccc2Oc2ccccc21)N1CCN(c2ccccn2)CC1	u	u	n
Cc1[nH]n(-c2cccc(Cl)c2)c(=O)c1C=NCC(C)C	n	x	x
O=C(Nc1cc(Cl)ccn1)C1(c2ccccc2)CC1(Cl)Cl (stereo unspecified)	n	x	x
CCSc1nc2nn(-c3ccccc3)c(=O)c-2c2n1CCCCC2	2.5µM	n	n
CC(=O)c1ccc(OCc2ccc(Oc3c(Cl)cccc3[N+](=O)[O-])cc2)cc1	n	n	n
CCc1cc2c(=O)c(-c3nc4ccccc4n3C)c(C)oc2c(CN2CCN(C)CC2)c1O	u	u	n
COc1ccc(-c2cc(=O)c3c(O)cc(O[C@@H]4OC(COC5OC(C)C(O)C(O)[C@@H]5O)C(O)C(O)C4O)cc3o2)cc1 (stereo partly specified)	n	22µM	x
COc1ccc(NC(=O)N2CCCC3(CCN(C(=O)c4cccn4C)CC3)C2)cc1	u	n	x
Cc1cccc(-n2c(C)cc(/C=N/O)c2C)c1	u	u	n
CN1CCN(NC(=O)CN2C(=O)/C(=C/c3c(Cl)cccc3Cl)SC2=S)CC1	n	n	n
O=C(CSc1ncccn1)NC(=O)NCc1ccco1	n	x	x
COc1cccc(/C=C2\N=C(SC)SC2=O)c1OC	32µM	25µM	-91
O=C(COC(=O)c1cc[n+]([O-])cc1)Nc1cccc(Cl)c1Cl	n	x	x
CN1CSC2=C(C#N)C(c3cccc(OCc4ccccc4)c3)CC(=O)N2C1 (stereo unspecified)	7.9µM	14µM	n
O=C(Nc1cccc(F)c1)N1CC[C@@]2(CCCN(S(=O)(=O)c3ccccc3)C2)C1	n	n	x
Cc1ccc(S(=O)(=O)N(CC(=O)O)c2cccc(Cl)c2)cc1	n	n	x
Cc1ccc(N2CC(C(=O)OCc3ccc([N+](=O)[O-])cc3)CC2=O)cc1 (stereo unspecified)	11µM	25µM	n
O=C(CCCCl)NC(=S)Nc1ccc(CN2CCOCC2)cc1	20µM	x	x
CC(C)CCN(C(=O)Nc1ccc(Cl)cc1)C1CCN(C(C)C)CC1	n	x	x
O=C1NCCCc2c1no[n+]2[O-]	u	n	n
Cc1cc(/C=N/NC(N)=S)c(C)n1-c1ccc(Cl)cc1	32µM	n	n
SMILES	ALDH1A1 block	HPGD inh	PNC assembly inh
CC(CCc1ccco1)NC(=O)CSc1cc(=O)n(C)c2ccccc12 (stereo unspecified)	u	25µM	u
CC(C)(O)C#Cc1ccc(CN2CCN(C3CCCCC3)C(CCO)C2)s1 (stereo unspecified)	n	x	x
CCCCNC(=O)c1ccc(N2CCOCC2)c(NS(=O)(=O)c2ccc(OC)cc2)c1	8.9µM	n	u
COCCN(CC(=O)NCC1CCCO1)C(=O)CCC(=O)Nc1ccccn1 (stereo unspecified)	n	x	x
CCOC(=O)CSc1nc(C)cc(C)n1	n	n	n
Cc1ccc(NC(=O)C(CC(C)C)NC(N)=O)cc1 (stereo unspecified)	n	n	u
O=C(O)CN1C(=O)/C(=C/c2ccsc2)SC1=S	n	x	x
Cc1cc2c3c(c1C)C(=O)C(=O)N3C(C)(C)CC2C (stereo unspecified)	n	x	x
Cc1cc2c3c(c1)C(C)CC(C)(C)N3C(=O)C2=O (stereo unspecified)	0.159µM	x	x
COc1ccc(NC(=O)C/C(C)=N/NC(=O)c2ccncc2)c([N+](=O)[O-])c1	3.55µM	x	x
Cc1[nH]n(C(N)=S)c(=O)c1N=Nc1cc(-c2ccc(Br)cc2)[nH]n1	n	x	x
C=CCOC(=O)C(C(=O)CC)C(NC(=O)OC)c1ccc(F)cc1 (stereo unspecified)	n[13.5 µM]	x	x
O=C(c1ccccc1F)c1cc2c(cc1[N+](=O)[O-])OCCO2	11µM	x	x
COC(=O)c1ccc(C(=S)N2CCOCC2)cc1	10µM	28µM	n
CC(C)C[C@@H](CC(=O)N[C@@H](CCC(=O)O)CC(=O)O)NC(=O)[C@@H]1CNCC[C@H]1NC(=O)C[C@@H](NC(=O)C[C@H](Cc1c[nH]c2ccccc12)NC(=O)[C@@H]1CCCC[C@H]1N)C(C)C	n	n	x
Cc1ccc(S(=O)(=O)c2cnc(-c3ccccc3)nc2N2CCCCC2)cc1	13µM	x	x
Cc1c(N=Cc2c(O)n(Cc3ccco3)c(=O)c3ccccc23)c(=O)n(-c2ccccc2)n1C	n	n	-100.0!
FC(F)(F)c1cnc(Oc2ccc(-c3nnco3)cc2)c(Cl)c1	n	11.2µM	n
CCOc1ccc(C(=O)NCCCN2CCOCC2)cc1OCC	n	x	x
CC1CCN(c2cc(=O)n(C3CCCCC3)c(=O)[nH]2)CC1	n	n	n
CCCn1c(Sc2nnnn2-c2ccccc2)n[nH]c1=O	n	n	u
Nc1ccc(N2CCOCC2)c(S(=O)(=O)Nc2cc(Cl)ccc2Cl)c1	n	x	x
CCCn1c2ccc(F)cc2c2nnc(NN)nc21	4.5µM	x	x
COc1ccc(NC(=O)c2ccccc2F)cc1Cl	n	u	n
CC(=O)Nc1nc(C)c(Oc2ccc(C)cc2)c(=O)[nH]1	n	x	x
SMILES	ALDH1A1 block	HPGD inh	PNC assembly inh
COc1cc2c(C(=O)N3CCN(Cc4ccc5c(c4)OCO5)CC3)cn(C)c(=O)c2cc1OC	2.5µM	n	n
CCCN(CCC)CCc1cccc2c1CC(=O)N2	n	n	x
CC(=O)Nc1ccc(-c2cc(NC(C)=O)n(-c3ccccc3)n2)cc1	n	x	n
CC(C)C(C(=O)Nc1ncn[nH]1)N1C(=O)c2ccccc2C1=O (stereo unspecified)	n	n	u
c1ccncc1	n	n	x
O=C(/C=C/c1ccc(O)cc1)c1ccc(O)cc1O	n	n	n
CC(=O)/C(=C(/O)c1ccccc1)c1nc2ccccc2[nH]1	n	x	x
COCCCNC(=O)C1CCN(C(=O)c2cc3sccc3n2Cc2ccc(F)cc2)CC1	10µM	n	n
Cc1cc(NC(=O)CSc2nc3ccc(Cl)cc3[nH]2)no1	n	n	n
Cc1nc(C)c(C(=O)Nc2ncc([N+](=O)[O-])s2)o1	22.4µM	x	x
COc1ccc(CNC(=O)CCCOc2cc(=O)n(C)c3ccccc23)cc1	n	n	u
CCN1CCN(C(=O)C2CCN(C(=O)c3cc4sccc4n3CC)CC2)CC1	n	n	n
NS(=O)(=O)c1ccc(NC(=O)COC(=O)c2cc([N+](=O)[O-])ccc2Cl)cc1	n	x	x
CCSc1cc(C2C(C(=O)OC)=C(C)NC3=C2C(=O)CCC3)c(C)o1 (stereo unspecified)	u	n	n
O=C(CN1C(=O)C(=O)c2ccccc21)OCN1C(=O)c2ccccc2C1=O	n	x	x
COc1ccc(Cl)cc1C(=O)Nc1ccc(S(=O)(=O)N2CCCC2)cc1	u	n	n
Cc1ccc(S(=O)(=O)N2CCCOC2CNC(=O)C(=O)NCc2cccs2)cc1 (stereo unspecified)	11.2µM	n	n
CC1(C)CC(=O)C(C(c2cccc([N+](=O)[O-])c2)C2C(=O)CC(C)(C)CC2=O)C(=O)C1	n	n	u
